Source: PubChem BioAssay (NCATS)
Records with an inconclusive call do not appear. Activity calls are given as the source filed them. The call rests on the fitted dose curve; in most records, active means well fitted curve in the direction sought with a large enough effect; inconclusive means small, poorly fitted or top-dose-only effect, or another doubt; inactive means no such curve, though single readings can be large; an effect the other way counts as inactive or inconclusive.

Legend:
[1] = Quantitative High-Throughput drug screen in 47 multiple myeloma cell lines against the NCATS MIPE library collection: KMM1_JCRB cell viability assay (AID 1918960); further: nearly all actives have a fitted effect of over 30% in size; further: potency means the concentration at half of the fitted maximal effect;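 on viability (% of DMSO): 100% = DMSO-treated cells and 0% = medium-only wells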
Method in brief: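 Luminescence from CellTiter-Glo, taken after 5 min at room temperature, reports cellular ATP as viability. Cells (500 per well) had been treated 48 h at 37 °C with MIPE 4.0 compounds, scaled between DMSO and medium-only controls.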

[2] = Quantitative High-Throughput drug screen in 47 multiple myeloma cell lines against the NCATS MIPE library collection: Karpas417_ECACC cell viability assay (AID 1918961); details: Karpas417 myeloma viability, CellTiter-Glo ATP luminescence, 48 h; viability (% of DMSO): at 45.8 µM (top of the series); further: potency means the concentration at half of the fitted maximal effect
Method in brief: (§1)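 qHTS of the MIPE 4.0 collection: 500 myeloma cells/well, 48 h drug exposure at 37C in 5% CO2, then CellTiter-Glo for 5 min at room temperature before luminescence reading.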

[3] = Quantitative High-Throughput drug screen in 47 multiple myeloma cell lines against the NCATS MIPE library collection: JIM3_ECACC cell viability assay (AID 1918963; further: nearly all actives have a fitted effect of over 35% in size; further: potency means the concentration at half of the fitted maximal effect)
Method in brief: (§2)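 Inhibition of cell viability is measured here. Each line was plated at 500 cells per well, treated with MIPE 4.0 drugs, kept 48 hours at 37C, then assayed for ATP content by CellTiter-Glo luminescence.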

[4] = Quantitative High-Throughput drug screen in 47 multiple myeloma cell lines against the NCATS MIPE library collection: H1112_PLB cell viability assay (AID 1918967; further: nearly all actives have a fitted effect of over 30% in size; further: potency means the concentration at half of the fitted maximal effect)
Method in brief: (§3)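 Steps: seed 500 cells per well; pin-transfer MIPE 4.0 library; incubate 48 h at 37C, 5% CO2, humidified; add CellTiter-Glo, 5 min room temperature; read luminescence.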

[5] = Quantitative High-Throughput drug screen in 47 multiple myeloma cell lines against the NCATS MIPE library collection: KMS12BM_JCRB cell viability assay (AID 1918971); further: nearly all actives have a fitted effect of over 35% in size; further: potency means the concentration at half of the fitted maximal effect
Method in brief: (§4)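 We plated 500 myeloma cells per well, pinned in MIPE 4.0 compounds, and incubated for 48 hours at 37C. ATP was then quantified with CellTiter-Glo, with DMSO and media-only wells defining 100% and 0%.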

[6] = Quantitative High-Throughput drug screen in 47 multiple myeloma cell lines against the NCATS MIPE library collection: KMS12PE_JCRB cell viability assay (AID 1918972); further: nearly all actives have a fitted effect of over 30% in size; further: potency means the concentration at half of the fitted maximal effect
Method in brief: as §1

[7] = Quantitative High-Throughput drug screen in 47 multiple myeloma cell lines against the NCATS MIPE library collection: MMM1_PLB cell viability assay (AID 1918976); further: nearly all actives have a fitted effect of over 35% in size; further: potency means the concentration at half of the fitted maximal effect
Method in brief: (§5)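 Viability after 48 h drug exposure was measured as ATP-dependent luminescence. Cells, 500 per well, sat at 37 °C under 5% CO2; DMSO wells set 100%, media-only wells 0%.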

[8] = Quantitative High-Throughput drug screen in 47 multiple myeloma cell lines against the NCATS MIPE library collection: MOLP8_DSMZ cell viability assay (AID 1918977); further: nearly all actives have a fitted effect of over 45% in size; further: potency means the concentration at half of the fitted maximal effect
Method in brief: as §5

[9] = Quantitative High-Throughput drug screen in 47 multiple myeloma cell lines against the NCATS MIPE library collection: NCIH929_DSMZ cell viability assay (AID 1918978); further: nearly all actives have a fitted effect of over 35% in size; further: potency means the concentration at half of the fitted maximal effect
Method in brief: as §5

[10] = Quantitative High-Throughput drug screen in 47 multiple myeloma cell lines against the NCATS MIPE library collection: MM1S_ATCC cell viability assay (AID 1918980); further: potency means the concentration at half of the fitted maximal effect; nearly all actives have a fitted effect of over 45% in size
Method in brief: as §5

[11] = Quantitative High-Throughput drug screen in 47 multiple myeloma cell lines against the NCATS MIPE library collection: JIM1_ECACC cell viability assay (AID 1918964; further: potency means the concentration at half of the fitted maximal effect)
Method in brief: as §3

[12] = Quantitative High-Throughput drug screen in 47 multiple myeloma cell lines against the NCATS MIPE library collection: INA6_PLB cell viability assay (AID 1918965; further: nearly all actives have a fitted effect of over 55% in size; further: potency means the concentration at half of the fitted maximal effect)
Method in brief: as §1

[13] = Quantitative High-Throughput drug screen in 47 multiple myeloma cell lines against the NCATS MIPE library collection: JJN3_DSMZ cell viability assay (AID 1918966; further: nearly all actives have a fitted effect of over 50% in size; further: potency means the concentration at half of the fitted maximal effect)
Method in brief: as §3

[14] = Quantitative High-Throughput drug screen in 47 multiple myeloma cell lines against the NCATS MIPE library collection: KHM11_PLB cell viability assay (AID 1918962); further: nearly all actives have a fitted effect of over 35% in size; further: potency means the concentration at half of the fitted maximal effect
Method in brief: as §2

[15] = Quantitative High-Throughput drug screen in 47 multiple myeloma cell lines against the NCATS MIPE library collection: KMS27_JCRB cell viability assay (AID 1918970); details: KMS27 myeloma cells, CellTiter-Glo ATP viability, 48 h; viability (% of DMSO): at 45.8 µM (top of the series); further: nearly all actives have a fitted effect of over 30% in size; further: potency means the concentration at half of the fitted maximal effect
Method in brief: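 Myeloma cells (500 per well) were exposed to MIPE 4.0 compounds for 48 h at 37 °C, 5% CO2; viability was read as ATP luminescence with CellTiter-Glo, normalized to DMSO-only (100%) and media-only (0%) wells.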

[16] = Quantitative High-Throughput drug screen in 47 multiple myeloma cell lines against the NCATS MIPE library collection: KMS20_JCRB cell viability assay (AID 1918973); further: nearly all actives have a fitted effect of over 45% in size; further: potency means the concentration at half of the fitted maximal effect
Method in brief: as §3

[17] = Quantitative High-Throughput drug screen in 47 multiple myeloma cell lines against the NCATS MIPE library collection: OCIMY1_PLB cell viability assay (AID 1918979); further: nearly all actives have a fitted effect of over 35% in size
Method in brief: as §5

[18] = Quantitative High-Throughput drug screen in 47 multiple myeloma cell lines against the NCATS MIPE library collection: KMS26_JCRB cell viability assay (AID 1918975); further: potency means the concentration at half of the fitted maximal effect; nearly all actives have a fitted effect of over 45% in size
Method in brief: as §4

[19] = Quantitative High-Throughput drug screen in 47 multiple myeloma cell lines against the NCATS MIPE library collection: KMS21BM_JCRB cell viability assay (AID 1918974); details: ATP luminescence, 48 h; viability: at 45.8 µM (top of the series); further: potency means the concentration at half of the fitted maximal effect
Method in brief: as §3

[20] = Quantitative High-Throughput drug screen in 47 multiple myeloma cell lines against the NCATS MIPE library collection: Karpas25_ECACC cell viability assay (AID 1918968; further: nearly all actives have a fitted effect of over 35% in size; further: potency means the concentration at half of the fitted maximal effect)
Method in brief: as §3

CCCCOCCOc1nc(-c2ccc(C(=O)O)c(F)c2)sc1C
inactive: Potency [1] | Potency [2] | Potency [4] | Potency [6] | Potency [7] | Potency [8] | Potency [9]
active: Potency [3] 0.372 µM | Potency [5] 0.418 µM | Potency [10] 13.2 µM

CN[C@@H]1[C@@H](O)[C@@H](O[C@@H]2[C@@H](O)[C@H](O[C@H]3O[C@H](CN)[C@@H](O)[C@H](O)[C@@H]3O)[C@@H](N)C[C@@H]2NC(=O)[C@@H](O)CN)OC[C@]1(C)O
active: Potency [7] 5.26 µM
inactive: Potency [1] | Potency [2] | Potency [11] | Potency [12] | Potency [13] | Potency [9]

N#CC(c1ccnc(NCCc2cccnc2)n1)c1nc2ccccc2s1 (centres undefined)
inactive: Potency [8] | Potency [17]
active: Potency [1] 4.69 µM | Potency [14] 11.8 µM | Potency [3] 16.6 µM | Potency [11] 5.9 µM | Potency [12] 3.72 µM | Potency [13] 10.5 µM | Potency [4] 18.7 µM | Potency [15] 7.43 µM | Potency [6] 4.18 µM | Potency [16] 14.8 µM | Potency [7] 20.9 µM | Potency [9] 7.43 µM

COc1nccc(-c2c(-c3ccc(F)cc3)ncn2C2CCC(O)CC2)n1 (centres undefined)
inactive: Potency [1] | Potency [3] | Potency [17]
active: Potency [2] 4.69 µM | Potency [12] 13.2 µM | Potency [5] 20.9 µM | Potency [18] 6.62 µM | Potency [10] 4.69 µM

CSc1cccc(Nc2ncc3cc(-c4c(Cl)cccc4Cl)c(=O)n(C)c3n2)c1
active: Potency [1] 0.059 µM | Potency [2] 0.0264 µM | Potency [14] 0.0332 µM | Potency [12] 0.059 µM | Potency [13] 3.32 µM | Potency [5] 1.32 µM | Potency [6] 0.059 µM | Potency [16] 0.0105 µM | Potency [19] 0.0209 µM | Potency [8] 0.833 µM | Potency [9] 13.2 µM
inactive: Potency [4]

CC1=C(CC(=O)O)c2cc(F)ccc2C1=Cc1ccc(S(C)=O)cc1 (centres undefined)
inactive: Potency [17]
active: Potency [1] 20.9 µM | Potency [2] 14.8 µM | Potency [3] 13.2 µM | Potency [12] 18.7 µM | Potency [13] 10.5 µM | Potency [16] 9.35 µM | Potency [19] 20.9 µM | Potency [18] 2.09 µM | Potency [9] 1.05 µM | Potency [10] 1.32 µM

CC(=O)O[C@]1(C(C)=O)CC[C@H]2[C@@H]3C=C(Cl)C4=CC(=O)[C@@H]5C[C@H]5[C@]4(C)[C@@H]3CC[C@@]21C
inactive: Potency [17]
active: Potency [1] 18.7 µM | viability (% of DMSO) [2] 112% | Potency [3] 23.5 µM | Potency [12] 14.8 µM | Potency [4] 9.35 µM | Potency [15] 18.7 µM | Potency [9] 9.35 µM | Potency [10] 7.43 µM

OC[C@H]1O[C@@H](OCCc2ccc(O)cc2)[C@H](O)[C@@H](O)[C@H]1O
active: Potency [10] 20.9 µM
inactive: Potency [1] | Potency [14] | Potency [3] | Potency [11] | Potency [5] | Potency [6]

Cc1ccc(C(=O)N(CCCN)[C@@H](c2oc3cc(Cl)ccc3c(=O)c2Cc2ccccc2)C(C)C)cc1
inactive: Potency [3] | Potency [15]
active: Potency [1] 0.001 µM | Potency [14] 9.35 µM | Potency [13] 18.7 µM | Potency [18] 26.4 µM | Potency [7] 23.5 µM | Potency [9] 8.33 µM

N[C@@H](CC(=O)N1CCn2c(nnc2C(F)(F)F)C1)Cc1cc(F)c(F)cc1F
inactive: Potency [1] | Potency [14] | Potency [3] | Potency [11] | Potency [4] | Potency [20] | Potency [5] | Potency [6] | Potency [9] | Potency [17]
active: Potency [7] 1.87 µM | Potency [10] 26.4 µM

CCCCC[C@H](O)C=C[C@H]1[C@H](O)CC(=O)[C@H]1CC=CCCCC(=O)O
active: Potency [14] 5.9 µM | Potency [3] 20.9 µM | Potency [12] 18.7 µM | Potency [20] 20.9 µM | Potency [5] 20.9 µM | Potency [8] 16.6 µM | Potency [9] 16.6 µM | Potency [10] 20.9 µM
inactive: Potency [1] | Potency [17]

O=C(Nc1ccccc1)Nc1ccc(-c2ccc(C(=O)[C@H]3CCC[C@H]3C(=O)O)cc2)cc1
active: Potency [1] 7.43 µM | Potency [13] 3.72 µM | Potency [15] 0.372 µM | Potency [10] 26.4 µM
inactive: Potency [14] | Potency [3] | Potency [12] | Potency [4] | Potency [20] | Potency [9] | Potency [17]

Nc1[nH]nc2nnc(-c3c(-c4ccccc4)nn4ccccc34)cc12
inactive: Potency [5]
active: Potency [1] 4.69 µM | Potency [14] 10.5 µM | Potency [3] 9.35 µM | Potency [11] 3.32 µM | Potency [12] 1.05 µM | Potency [4] 4.18 µM | Potency [20] 1.66 µM | Potency [15] 1.87 µM | Potency [6] 2.35 µM | Potency [9] 3.72 µM | Potency [10] 0.264 µM

CN1CC(=O)NC1=NC(=O)Nc1cccc(Cl)c1
inactive: Potency [6]
active: Potency [1] 4.69 µM | Potency [14] 14.8 µM | Potency [3] 13.2 µM | Potency [12] 14.8 µM | Potency [13] 8.33 µM | Potency [4] 16.6 µM | Potency [20] 5.26 µM | Potency [18] 18.7 µM | Potency [7] 20.9 µM | Potency [8] 10.5 µM | Potency [9] 16.6 µM | Potency [10] 26.4 µM

CC1CCN(c2cc(N3CCN(C)CC3)ccc2NC(=O)c2cc(C#N)c[nH]2)CC1
active: Potency [7] 23.5 µM
inactive: Potency [1] | Potency [14] | Potency [3] | Potency [11] | Potency [4] | Potency [20] | Potency [6] | Potency [16] | Potency [9]
